Cy5 interf NS3h: Cy5 fluorescence quenchers or enhancers, artefact control for HCV NS3 helicase inhibitor project, biochemical, ChemBridge library, Cy5 readout; 16,000 tested, 6% active; AID 720488, 2013; fluorescence interference ratio at 100 µM; Cy5-dT15 DNA with NS3h, fluorescence interference; actives lie on both sides; signal over control mean, under 1 quenches;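 active means compound fluorescence over control fluorescence at most 0.8, a quencher, or at least a set upper limit, an enhancer; inactive means ratio between 0.8 and the set upper limit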
HCV NS3h FP: HCV NS3 helicase inhibitors, primary screen, biochemical, fluorescence polarization, ChemBridge library; Hepatitis C virus NS3 helicase; NS3h Cy5-dT15 DNA binding; inhibition, % at 100 µM; 16,000 tested, 1.6% active; AID 687043, 2013;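 active means inhibition above the average over every tested compound plus 3 SD, cut at about 40% in these data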
NS3h confirm: HCV NS3 helicase inhibitors, retest, confirmation, biochemical, fluorescence polarization, ChemBridge library | AID 720485, 2013 | inhibition, % at 100 µM | NS3h binding to Cy5-dT15 DNA | shares compounds with HCV NS3h FP | 240 tested, 20% active;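 active means percent inhibition of 50% or more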
SSB-DNA FP CB: E. coli SSB-DNA binding inhibitors, counter-screen for HCV NS3 helicase inhibitor project, biochemical, fluorescence polarization, selected ChemBridge compounds. shares compounds with HCV NS3h FP. E. coli SSB binding Cy5-dT15. inhibition, % at 100 µM. 240 tested, 40% active;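 active means inhibition of at least 50%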;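 further: displacers lower Cy5 polarization so higher inhibition means more SSB displaced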
Target sequence (P0AGE0 whole entry, looked up): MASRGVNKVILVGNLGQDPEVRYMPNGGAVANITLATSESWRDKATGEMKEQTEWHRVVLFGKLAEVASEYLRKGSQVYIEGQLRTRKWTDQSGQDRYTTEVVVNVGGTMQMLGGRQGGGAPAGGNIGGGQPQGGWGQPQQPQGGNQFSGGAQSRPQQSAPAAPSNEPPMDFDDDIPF
Cy5 SSB fluor CB: Cy5 fluorescence interference with SSB-bound oligo, artefact control for HCV NS3 helicase inhibitor project, biochemical, E. coli SSB, selected ChemBridge compounds; Cy5-dT15/E. coli SSB fluorescence interference; actives lie on both sides; 240 tested, 8% active; fluorescence interference ratio at 100 µM; shares compounds with HCV NS3h FP; AID 720487, 2013;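 active means fluorescence interference ratio at or above 1.2, signal boosting, or at or below 0.8, signal quenching; inactive means ratio between 0.8 and 1.2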;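 further: ratio of compound well signal to mean negative control signal so 1 means no effect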
Cy5 fluor confirm: Cy5-DNA-NS3h complex fluorescence interference, confirmation, artefact control for HCV NS3 helicase inhibitor project, biochemical, ChemBridge library | shares compounds with HCV NS3h FP | 240 tested, 44% active | Cy5-dT15 DNA/NS3h fluorescence interference counterscreen | fluorescence interference ratio at 100 µM, hits read low;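 active means fluorescence interference ratio at or below 0.8 quencher or at or above a set limitenhancer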;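 further: ratio of compound fluorescence to mean of negative controls so 1 means no interference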
The depositor's hits bear a star. Most compounds without a hit are left out; they make up all but 6.8% or so of the library.

O=C1NN(c2ccccc2)C(=O)/C1=C/c1cc([N+](=O)[O-])c(Cl)cc1Cl was read as Cy5 interf NS3h 0.89 and HCV NS3h FP 39.
For O=C(O)C1Nc2c(Cl)cc(Cl)cc2C2C=CCC12 (stereo not given) the results were Cy5 interf NS3h 0.87, HCV NS3h FP 97*, NS3h confirm 57*, SSB-DNA FP CB 104*, Cy5 SSB fluor CB 0.9 and Cy5 fluor confirm 0.75*.
`CC(=O)c1ccc(-n2c(C)ccc2C)cc1` gave Cy5 interf NS3h 1.1 and HCV NS3h FP 0.
`O=C1C=CC(=O)N1c1ccccc1N1C(=O)C=CC1=O` gave Cy5 interf NS3h 1, HCV NS3h FP 81*, NS3h confirm 63*, SSB-DNA FP CB 11, Cy5 SSB fluor CB 0.98 and Cy5 fluor confirm 0.95.
`Cc1ccc(N2C(=O)/C(=C\c3ccc(-c4ccc(Cl)c(C(=O)O)c4)o3)C(=O)NC2=S)cc1` gave Cy5 interf NS3h 0.86, HCV NS3h FP 83*, NS3h confirm 48, SSB-DNA FP CB 94*, Cy5 SSB fluor CB 0.88 and Cy5 fluor confirm 0.73*.
`CCOc1cc(C(=O)Nc2cccc3ccccc23)cc(OCC)c1OCC` gave Cy5 interf NS3h 1 and HCV NS3h FP 8.
Screening CCOC(=O)C1=C(C)NC(=O)NC1c1ccc(OC)cc1OC (stereo not given) returned Cy5 interf NS3h 0.96 and HCV NS3h FP 1.
`Cc1ccc(C)n1-c1ccc(C(=O)O)c(O)c1` gave Cy5 interf NS3h 1.3*, HCV NS3h FP 90*, NS3h confirm 101*, SSB-DNA FP CB 99*, Cy5 SSB fluor CB 0.92 and Cy5 fluor confirm 0.98.
`C=C(C)C(=O)Oc1ccc(N2C(=O)CCC2=O)cc1` gave Cy5 interf NS3h 1.1 and HCV NS3h FP 4.
`Cc1cc(C)cc(N2C(=O)NC(=O)/C(=C\c3cc(Br)c(O)c([N+](=O)[O-])c3)C2=O)c1` gave Cy5 interf NS3h 0.99, HCV NS3h FP 36, NS3h confirm 28, SSB-DNA FP CB 53*, Cy5 SSB fluor CB 0.95 and Cy5 fluor confirm 0.99.
COc1ccccc1NC(=O)c1c(NC(=O)c2cc([N+](=O)[O-])ccc2Cl)sc2c1CCCC2 was read as Cy5 interf NS3h 1.1 and HCV NS3h FP 1.
Screening COc1ccc2c(c1)C1C=CCC1C(C(=O)O)N2 (stereo not given) returned Cy5 interf NS3h 1.2, HCV NS3h FP 84*, NS3h confirm 59*, SSB-DNA FP CB 108*, Cy5 SSB fluor CB 1.5* and Cy5 fluor confirm 0.94.
`COc1ccc(C2CC(C(F)(F)F)n3nc(C(=O)Nc4cc(OC)c(Cl)cc4OC)c(Cl)c3N2)cc1` (stereo not given) gave Cy5 interf NS3h 1 and HCV NS3h FP 5.
`Cc1cc(C)cc(N2C(=O)NC(=O)/C(=C\c3ccc(I)o3)C2=O)c1` gave Cy5 interf NS3h 1.1, HCV NS3h FP 46*, NS3h confirm 39, SSB-DNA FP CB 92*, Cy5 SSB fluor CB 1 and Cy5 fluor confirm 1.
Screening O=C1NC(=O)/C(=C/c2cc(Cl)ccc2O)N1 returned Cy5 interf NS3h 0.94 and HCV NS3h FP 18.
Cc1cccc(N2C(=O)/C(=C/c3cc(C)n(C)c3C)C(=O)NC2=S)c1 was read as Cy5 interf NS3h 0.98 and HCV NS3h FP 1.
O=C(C=C(O)c1ccccc1)C(=O)Nc1ccc(Br)cc1 was read as Cy5 interf NS3h 1 and HCV NS3h FP 1.
For CC(=O)Oc1ccc(C(=O)Nc2cc([N+](=O)[O-])ccc2O)cc1 the results were Cy5 interf NS3h 1.1 and HCV NS3h FP -1.
`O=C(COc1ccc(Cl)cc1)Nc1ccccc1` gave Cy5 interf NS3h 1 and HCV NS3h FP 16.
For O=C1NC(=O)C(=Cc2cc(Br)ccc2OCc2ccccc2F)C(=O)N1 the results were Cy5 interf NS3h 1 and HCV NS3h FP 15.
For CCC1=NN2C(=N)/C(=C/c3ccc(-c4cccc(C(=O)O)c4)o3)C(=O)N=C2S1 the results were Cy5 interf NS3h 1, HCV NS3h FP 52*, NS3h confirm 27, SSB-DNA FP CB 87*, Cy5 SSB fluor CB 0.93 and Cy5 fluor confirm 0.85.
`COc1ccc2c(-c3ccccc3)cc(=O)[nH]c2c1` gave Cy5 interf NS3h 0.98 and HCV NS3h FP 2.
Cc1ccc(N2C(=O)NC(=O)/C(=C\c3ccsc3)C2=O)cc1 was read as Cy5 interf NS3h 1.2*, HCV NS3h FP 55*, NS3h confirm -1, SSB-DNA FP CB 3, Cy5 SSB fluor CB 0.98 and Cy5 fluor confirm 0.74*.

Source: PubChem BioAssay
